The source of these data is PubChem BioAssay (Tox21).

The target in the assay is Beta-2 adrenergic receptor (Homo sapiens) (UniProt P07550). Nature of the assay: Adrenergic beta2 receptor (ADRB2) small molecule agonists, cell-based qHTS assay (AID 1963593).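 Also: CHO cells stably overexpressing human ADRB2.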 The following applies: CHO-ADRB2 cells, cAMP HTRF, 30 min; series mostly up to 42.5 µM. An outline of the steps:
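CHO cells stably over-expressing ADRB2 were plated overnight at 37C, then dosed with compounds plus a stimulation mix containing 100uM IBMX and 25uM Ro-20-1724 for 0.5hr at room temperature. cAMP was measured by HTRF competition, 1hr.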

Inconclusive results are not listed. Entries that show only a call come without a potency. Activity calls are given as the source filed them. Calls follow the shape of the full dose curve.

Beta-2 adrenergic receptor (Homo sapiens), sequence (P07550 whole entry, looked up): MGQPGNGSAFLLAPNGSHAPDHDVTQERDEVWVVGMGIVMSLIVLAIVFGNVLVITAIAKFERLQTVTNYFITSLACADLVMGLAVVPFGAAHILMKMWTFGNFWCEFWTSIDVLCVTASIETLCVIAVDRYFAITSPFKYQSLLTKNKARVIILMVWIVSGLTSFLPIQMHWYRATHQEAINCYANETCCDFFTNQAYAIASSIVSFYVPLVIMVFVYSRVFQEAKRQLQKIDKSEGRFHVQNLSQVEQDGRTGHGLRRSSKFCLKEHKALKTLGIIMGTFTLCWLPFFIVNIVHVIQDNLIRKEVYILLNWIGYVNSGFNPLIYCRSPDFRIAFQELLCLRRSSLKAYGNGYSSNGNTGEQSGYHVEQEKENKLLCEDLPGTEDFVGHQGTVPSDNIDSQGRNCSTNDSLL

`CCCCCCCCCCCCCOP(=O)(O)O`: the Potency result is “inactive”.
Take `O=C(O)P(=O)(O)O`: the Potency entry is “inactive”.
Next, `COc1ccccc1OC(=O)Oc1ccccc1OC`: “inactive”; `C=C(C)C(=O)OCCCC`: “inactive”; `COCCCN1CCC(NC(=O)c2cc(Cl)c(N)c3c2OCC3)CC1`: “inactive”.
For the compound `N#C[C@@H]1CC(F)(F)CN1C(=O)CNC1CC2CCC(C1)N2c1ncccn1` (stereo partly drawn), the Potency result is “inactive”.
In the case of `CCn1cc(C(=O)O)c(=O)c2cc(F)c(N3CCNCC3)cc21`, the Potency result is “inactive”.
The result for `O=Cc1ccccc1[N+](=O)[O-]` reads “inactive”; that for `Cc1ccc2c(c1[N+](=O)[O-])C(=O)c1ccccc1C2=O`, “inactive”; that for `CCCCN1CCCC[C@H]1C(=O)Nc1c(C)cccc1C`, “inactive”.
The result for `NS(=O)(=O)c1cc(C(=O)O)cc(N2CCCC2)c1Oc1ccccc1` reads “inactive”.
In the case of `COc1cc2c3cc1Oc1cc(ccc1O)C[C@@H]1c4c(cc(OC)c(O)c4Oc4ccc(cc4)C[C@@H]3N(C)CC2)CC[N+]1(C)C`, the Potency entry was “inactive”.
Next, `Nc1[nH]c(=O)ncc1F`: “inactive”.
As to `CCc1nnc(NS(=O)(=O)c2ccc(N)cc2)s1`, the Potency result was “inactive”.
`CO[Si](CCCS)(OC)OC`: the Potency result was “inactive”.
As to `CC(C)CC(C)CC(C)CC(C)COC(=O)c1ccccc1C(=O)OCC(C)CC(C)CC(C)CC(C)C` (stereo not drawn), the Potency result is “inactive”.
Take `CCCCOCCOC(=O)CCCCCCCCC(=O)OCCOCCCC`: the Potency result was “inactive”.
`COc1ccc(/C=C/S(=O)(=O)NC(=O)c2ccc(C)cc2Cl)cc1`: the Potency entry is “inactive”.
On to `CCCCCCCCCCCCCCCCCl`, for which the Potency entry was “inactive”.
In the case of `CCCCCCC(CCCCCCCCCCC(=O)OCC(COC(C)=O)OC(C)=O)OC(C)=O` (stereo not drawn), the Potency entry was “inactive”.
Regarding `Cc1c[nH]c2ccccc12`, the Potency entry is “inactive”.
Next, `Clc1ccc(C(Cn2ccnc2)OCc2c(Cl)cccc2Cl)c(Cl)c1` (stereo not drawn): “inactive”; `O=C(O)CCCC[P+](c1ccccc1)(c1ccccc1)c1ccccc1`: “inactive”; `Nc1ncnc(Nc2ccccc2)n1`: “inactive”.
`O=C(OCc1ccccc1)C(=O)OCc1ccccc1`: the Potency entry was “inactive”.
As to `Clc1cc(Cl)cc(Cl)c1`, the Potency result is “inactive”.
Regarding `CC(N)C12CC3CC(CC(C3)C1)C2` (stereo not drawn), the Potency result was “inactive”.
For the compound `O=c1c(O)c(-c2ccc(O)cc2O)oc2cc(O)cc(O)c12`, the Potency result is “inactive”.
`O=C(O)c1cccc(O)c1`: the Potency result is “inactive”.
`O=C(CCN1CCC(c2ccccc2)C1)c1ccc2c(c1)OCCO2` (stereo not drawn): the Potency result is “inactive”.
Regarding `O=C1c2ccccc2C(=O)C1c1ccc(Br)cc1`, the Potency entry is “inactive”.
On to `C[C@]1(Cn2ccnn2)[C@H](C(=O)O)N2C(=O)C[C@H]2S1(=O)=O`, for which the Potency entry was “inactive”.
Take `Cc1cn[nH]c1`: the Potency result was “inactive”.
Next, `N#CCC(=O)NN`: “inactive”.
With `CC(NN)c1ccccc1` (stereo not drawn), the Potency entry was “inactive”.
On to `Cc1ccnc2ccccc12`, for which the Potency result was “inactive”.
In the case of `CC(C)C[C@H](NC(=O)[C@H](CCc1ccccc1)NC(=O)CN1CCOCC1)C(=O)N[C@@H](Cc1ccccc1)C(=O)N[C@@H](CC(C)C)C(=O)[C@@]1(C)CO1`, the Potency entry was “inactive”.
With `CCN(CC)CCNC(=O)COc1ccc(Cl)cc1`, the Potency entry was “inactive”.
`CC(C)(C)C(=O)NCCCC(=O)O`: the Potency result is “inactive”.
Consider `CCN1CCCC1CN` (stereo not drawn), for which the Potency result is “inactive”.
For the compound `OCCNCc1ccccc1`, the Potency result was “inactive”.
The result for `C=CC/C=C/C/C=C/C/C=C/C` reads “inactive”; that for `CC(=O)Oc1ccc(C2(c3ccc(OC(C)=O)cc3)C(=O)Nc3ccccc32)cc1`, “inactive”.
